Screening data from PubChem.
DAX1 inh-1 – DAX1 (NR0B1) inhibition, primary screen; HEK293T StAR-luciferase reporter, SF-1/DAX-1 repression relief; inhibition, % at 6.8 µM; 370,000 tested, 1.1% active; AID 652010;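 active means inhibition above the mean over all tested compounds plus 3 SD, cut at about 3.6% in these data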;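 further: 0% = DAX-1 cells with DMSO and 100% = cells lacking DAX-1 with DMSO; higher inhibition means more luminescence from relief of DAX-1 repression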
ssDAF12 agonist – S. stercoralis DAF-12 activation, primary screen. HEK293 ssDAF-12/GRIP1 lit1-tk-luc reporter, luminescence; % of 3 µM dafachronic acid response. activation, % at 6.8 µM. 370,000 tested, 1% active. AID 652126;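 active means activation above the mean over all tested compounds plus 3 SD, cut at about 0.9% in these data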;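 further: 0% = DMSO-only wells and 100% = 3 µM delta7-dafachronic acid wells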
AHR activator – human AHR activation. P35869. AHR-responsive luciferase reporter cells, luminescence. activation, % at 5 µM. 320,000 tested, 2.5% active. AID 2796; in the data active means activation above about 47%;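 further: 0% = vehicle wells and 100% = reference agonist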
hgDAF-12 ag – hgDAF-12 agonism, primary luciferase screen | HEK293 GAL4-hgDAF12 UAS-luciferase reporter, agonist luminescence; normalized to butyrate control | 370,000 tested, 1.8% active | activation, % at 6.8 µM;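 active means activation above a cutoff set at the mean of all screened compounds plus 3 SD, cut at about 10% in these data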;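 further: 0% = DMSO wells and 100% = sodium butyrate wells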
DAX1 inh-2 – NR0B1 (DAX1) inhibition; 340,000 tested, 0.99% active; HEK293 Gal4-DAX1 luciferase reporter, luminescence; P51843; inhibition, % at 6.75 µM;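 active means inhibition above the mean over all tested compounds plus 3 SD, cut at about 4.2% in these data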;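 further: 0% = DAX1-transfected cells with DMSO and 100% = empty-vector control cells with DMSO; inhibition shows as a rise in luminescence from relieved DAX1 repression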
Target sequence (P51843 207-470 limits assumed): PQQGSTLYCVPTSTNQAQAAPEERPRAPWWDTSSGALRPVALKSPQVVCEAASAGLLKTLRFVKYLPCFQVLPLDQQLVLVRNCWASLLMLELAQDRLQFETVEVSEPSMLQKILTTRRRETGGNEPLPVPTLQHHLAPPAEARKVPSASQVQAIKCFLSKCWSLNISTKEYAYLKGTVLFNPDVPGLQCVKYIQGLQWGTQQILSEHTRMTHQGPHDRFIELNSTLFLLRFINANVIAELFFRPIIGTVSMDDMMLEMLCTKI
hcDAF-12 act – activators of H. contortus DAF-12 nuclear receptor | 370,000 tested, 1.4% active | activation, % at 6.8 µM | AID 652067 | HEK293 hcDAF-12 lit1-tk-luc reporter, luminescence; 0% DMSO, 100% Δ7-dafachronic acid;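 active means activation above the mean of all tested compounds plus 3 SD, cut at about 5.5% in these data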;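 further: 100% = response to 3 µM Δ7-dafachronic acid high control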
* marks the source's active call; other numbers are inactive results; . = not tested or not shown. Only some compounds are listed: those with a hit (about 5.7% of all), similar ones and a draw of the others.

SMILES	DAX1 inh-1	ssDAF12 agonist	AHR activator	hgDAF-12 ag	DAX1 inh-2	hcDAF-12 act
Cc1cc(/C=C2\C(=O)NN(c3ccccc3)C2=O)c(C)n1-c1ccccc1O	0	-1	10	-4	5.4*	-1
COc1cccc(-c2csc(NC(=O)Nc3ccccc3)n2)c1	-1	-2	-3	-4	0	-4
CC(C)(C)c1cc(NCCCn2ccnc2)n2ncc(-c3ccc(Cl)cc3)c2n1	0	-1	31	10*	1	1
COc1ccc(CNc2ccc([N+](=O)[O-])cn2)cc1	0	0	8	12*	2	0
Cn1c(CN2CCN(c3cccc(Cl)c3)CC2)nc2ccccc21	-1	-1	19	0	-1	5.8*
COC(=O)Cc1c([C@H](C)[C@@H](OC)c2ccccc2Br)nnn1Cc1ccccc1	0	-1	.	1	.	1
NNC(=O)c1nc(Cl)c(Cl)c(N)c1Cl	0	-1	77*	3	-1	1
Cc1cc(Br)ccc1NC(=O)c1ccco1	0	0	17	3	1	0
O=C(OCc1nnc(-c2ccccc2)o1)C12CC3CC(CC(Br)(C3)C1)C2	1	-1	.	2	4.8*	0
COc1cccc(C(=O)Nc2ccc3[nH]ncc3c2)c1	2	0	52*	11*	3	5
COc1cccc(N2C(=O)CC(N3CCN(S(=O)(=O)c4ccccc4[N+](=O)[O-])CC3)C2=O)c1 (stereo unspecified)	-1	0	.	0	-1	-2
COc1ccc(-c2nnc(-c3cccs3)o2)cc1OC	3	0	1	12*	1	1
CC1CC1c1ccc(/C=C(\C#N)C(=O)Nc2ccccc2Cl)o1 (stereo unspecified)	1	0	50*	8	1	2
COCC(=O)Nc1ccc2c(c1)OCC(=O)N2Cc1ccc(C)cc1	0	-1	4	0	1	0
O=C/C(=C\Nc1ccc(Cl)cn1)c1nc2ccccc2o1	0	0	36	3	0	3
CN(CC(=O)Nc1ccc(N2CCOCC2)cc1)CC(=O)Nc1ccc(N2CCOCC2)cc1	-1	-1	52*	1	1	-2
Cc1sc(NC(=O)c2ccc(F)cc2)c(CN2CCCCCC2)c1C	2	0	33	11*	0	5
CSCCC(NS(=O)(=O)c1ccc2c(c1)oc(=O)n2C)C(=O)NCc1ccc(C)cc1 (stereo unspecified)	0	-1	1	1	2	-1
CC1=C(C(=O)Nc2ccc(C)cc2)C(c2ccco2)NC(=O)N1 (stereo unspecified)	0	-1	2	-2	1	0
Clc1cccc(N/N=C(\Cc2nc3ccccc3[nH]2)c2ccccc2)c1	1	0	64*	7	2	-1
O=C(Nc1nc(-c2ccc(Br)cc2)cs1)c1cccnc1	0	-2	9	1	0	-3
COC(=O)[C@]12C[C@H](CC(=O)N3CCCC3)C(=O)N(CCC3=CCCCC3)C1=C[C@H](COCc1ccccc1)O[C@@H]2C	-1	-1	.	-1	.	-2
COc1ccc(S(=O)(=O)Nc2c(O)ccc3ccccc23)cc1OC	0	0	61*	2	3	5
CCCCCCCC(=O)Oc1ccc(C(=O)Nc2cc(C)on2)cc1	0	-1	3	-3	1	-1
O=C(Nc1ccc(CN2CCOCC2)cc1)c1ccc(-c2cccc(Cl)c2)o1	-4	-3	-4	-7	-4	-3
O=c1cc(N2CCc3ccccc32)[nH]c(=O)n1Cc1ccc(F)cc1	0	0	2	0	0	5.8*
COc1ccc(C=O)cc1CSc1ncccc1C(=O)O	0	1	6	0	-1	-1
Cn1c(=O)n(C)c2cc(/C=N/NC(=O)c3ccc(Cl)cc3)ccc21	0	-1	6	1	4.6*	0
CCOP(=O)(NC12CC3CC(CC(C3)C1)C2)NC12CC3CC(CC(C3)C1)C2	0	-1	6	-1	1	0
